Bioassay records deposited in PubChem BioAssay by National Center for Advancing Translational Sciences (NCATS).
A selection: hits, their analogues and other compounds. The true share with any hit is near 10%.
HP1b chromo inh – inhibitors of HP1-beta chromodomain binding to methylated histone tails; AlphaScreen HP1-beta / biotin-H3K9me3 peptide binding; P83916; AID 540317; Potency, µM (top dose mostly 114 µM), inactives show at the highest dose activity change, negative = inhibition, most hits filed as inhibitors; 0.56% of 390,000 active; note: nearly all actives have a fitted effect of over 70% in size
Target sequence (P83916 whole entry, looked up): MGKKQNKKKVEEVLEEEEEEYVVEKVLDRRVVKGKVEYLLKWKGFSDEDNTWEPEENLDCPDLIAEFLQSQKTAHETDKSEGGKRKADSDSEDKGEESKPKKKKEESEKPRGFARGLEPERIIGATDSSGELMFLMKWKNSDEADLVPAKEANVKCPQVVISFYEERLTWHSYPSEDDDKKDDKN
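AlphaScreen: HP1-beta (50 nM) preformed 30 min with biotin-H3(1-18)K9me3 peptide (50 nM) in PBS pH 7.4, 0.01% Tween-20. Compound added for 30 min at RT, then streptavidin donor/nickel chelate acceptor beads (10 ug/mL) for 30 min.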
L3MBTL1 inh – blocks human L3MBTL1; Q9Y468; AlphaScreen L3MBTL1–H3K9me1 peptide binding; Potency, µM (top dose mostly 57.1 µM), for the others: at the top dose activity, negative = inhibition, hits mostly inhibitors; 0.66% of 230,000 active; AID 485360; note: % is set by controls: 0 for no effect and ±100 for the full control effect; nearly all actives have a fitted effect of over 60% in size
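Read-out is AlphaScreen signal from streptavidin donor and nickel chelate acceptor beads (10 ug/mL final each) bridging L3MBTL1 (50 nM) and biotinylated K9-monomethylated H3(1-15) peptide (75 nM), after 30 min compound exposure at room temperature.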
G9a inh – blocks human histone lysine methyltransferase G9a | G9a H3K9 monomethylation, AlphaScreen, 2 h | 8.8% of 350,000 active | Q96KQ7 | Potency, µM (highest dose often 102 µM), without a hit: at the top dose activity, negative = inhibition, actives largely listed as inhibitors | AID 504332; note: % is set by controls: 0 for no effect and ±100 for the full control effect; nearly all actives have a fitted effect of over 75% in size
Target sequence (Q96KQ7 913-1193 limits assumed): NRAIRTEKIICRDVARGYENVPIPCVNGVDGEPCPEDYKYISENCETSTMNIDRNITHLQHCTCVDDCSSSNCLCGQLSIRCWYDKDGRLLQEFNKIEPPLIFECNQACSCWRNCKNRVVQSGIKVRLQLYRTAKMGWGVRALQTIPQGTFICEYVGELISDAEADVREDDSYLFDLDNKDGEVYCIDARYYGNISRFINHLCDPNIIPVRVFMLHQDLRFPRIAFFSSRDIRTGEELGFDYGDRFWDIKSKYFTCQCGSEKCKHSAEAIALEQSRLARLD
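G9a (20 nM) preincubated 15 min RT with compounds, then 500 nM biotinylated H3K9 peptide and 20 uM SAM added; 2 h RT reaction. Monomethyl-H3K9 product detected by AlphaScreen with anti-H3K9me1 antibody, streptavidin donor and anti-rabbit IgG acceptor beads.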
JMJD2A Tudor – blocks the human JMJD2A Tudor domain | AID 504339 | 4.4% of 390,000 active | Potency, µM (doses to about 114 µM), for inactives: top-dose activity change, negative = inhibition, actives largely listed as inhibitors | AlphaScreen JMJD2A-Tudor / H3K4me3 peptide binding; note: % is set by controls: 0 for no effect and ±100 for the full control effect; nearly all actives have a fitted effect of over 50% in size
GLS inh – glutaminase GLS (human) inhibition | O94925 | GLS enzymatic activity, qHTS titration | Potency, µM (highest dose often 45.5 µM), without a hit: at the highest dose activity change, negative = inhibition, usual class: inhibitors | 0.21% of 410,000 active; note: % is set by controls: 0 for no effect and ±100 for the full control effect
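hKGA in 45 mM KH2PO4 (pH 8.2), 0.02% Tween-20 with compound, then 1mM L-Glutamine (stock as added) plus glutamate oxidase/HRP/Amplex red coupling mix. Fluorescence read initially and after 30 min at RT; signal change reflects glutamate formation.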
BAZ2B inh – inhibitors of human BAZ2B bromodomain; Potency, µM (top dose mostly 114 µM), without a hit: top-dose activity change, negative = inhibition, usual class: inhibitors; Q9UIF8; 4.4% of 360,000 active; AlphaScreen BAZ2B-H3K14Ac peptide displacement; note: % is set by controls: 0 for no effect and ±100 for the full control effect; nearly all actives have a fitted effect of over 60% in size
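In this displacement format the biotinylated H3(5-23) peptide acetylated at Lys14 serves as ligand at 50 nM, with BAZ2B at 50 nM in PBS pH 7.4 containing 0.01% Tween-20. Donor and acceptor beads are 10 ug/mL final.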
* hit, by the source's call; ? = inconclusive; . = no result shown; [ ] = remark or other dose. Calls come from the whole dose curve; as a rule, active = well fitted curve in the direction sought with a large enough effect; inconclusive = small, poorly fitted or top-dose-only effect, or another doubt; inactive = no such curve, though single readings can be large; an effect the other way counts as inactive or inconclusive. Potency is the fitted concentration of half-maximal effect.

SMILES	HP1b chromo inh	L3MBTL1 inh	G9a inh	JMJD2A Tudor	GLS inh	BAZ2B inh
Oc1ccc(Cl)cc1Nc1nc(NCC2CCCO2)c2ccccc2n1 (stereo not given)	25%	.	.	-22%	10%	.
COc1cccc(N2CCN(C(=O)c3cnc4c(-c5ccccc5)c(C)nn4c3C)CC2)c1	-9%	.	8%[59 µM]	-21%	2%	-37%
Cc1cc(C)n(CCc2nc(-c3ccc(F)cc3)cs2)n1	22%	-3%	-6%[59 µM]	2%	8%	-6%
Cc1cccc(COc2ccc(-c3cc(C(F)(F)F)n4nc(C)cc4n3)cc2)c1	53%	.	40%[59 µM]	59%	2%	-6%
COc1cccc2cc(C(=O)NCCc3ccccc3)c(=O)oc12	16%	.	13%[0.501 µM]	-12%	-1%	-3%
Cc1ccc(C(=O)C2=C(O)C(=O)N(Cc3ccco3)C2c2ccc(N(C)C)cc2)o1 (stereo not given)	22%	.	.	?	-4%	35µM*
CCN(CC)CCNC(=O)CCn1c(=S)[nH]c2cc3c(cc2c1=O)OCO3	17%	2%	21%[12.7 µM]	50µM*	-22%	13%
CCOC(=O)c1ccc(NC(=O)CSc2nnc(CNc3ccc(C)cc3)n2C)cc1	58%	-2%	-2%[59 µM]	-19%	14%	13%
COC(=O)/C=C/C(=O)Nc1ccc(O)c(Cl)c1	13%	-11%	40µM*	-18%	29%	?
Nc1nc(SCc2ccccc2)sc1C(=O)N1CCCCC1	.	.	.	.	-2%	.
O=C(NN=C1CCCCCCC1)c1ccc(F)cc1	-9%	5%[11.4 µM]	-8%	?	3%	-13%
COc1ccc(NC(=O)C(NS(=O)(=O)c2cccc3nsnc23)C(C)C)cc1OC (stereo not given)	20%	.	-3%[59 µM]	-28%	14%	-38%
C#CCN1C(=O)S/C(=C\c2ccc(-c3ccc(C(=O)O)cc3C)o2)C1=O	-27%	5µM*	?	89µM*	-10%	50µM*
Cc1c(Cl)cccc1NC(=O)CN1C(=O)c2ccccc2Sc2ncccc21	13%	.	-16%[59 µM]	-18%	19%	-21%
Cc1cccc2sc(N(CCCN3CCOCC3)C(=O)CS(=O)(=O)c3ccc(F)cc3)nc12	15%	3%	56µM*	-26%	-9%	-26%
CCOc1ccccc1OCC(=O)Nc1ccc(N2CCCCC2)cc1	16%	-23%	?	?	9%	-38%
COc1cc(-c2nc3cccc(C)n3c2Nc2ccc3c(c2)OCCO3)ccc1O	-6%	.	?	-34%	1%	.
CC(C)c1ccccc1NC(=O)CN(c1ccccc1)S(=O)(=O)N(C)C	38%	.	-1%[59 µM]	4%	-2%	4%
CCOC(=O)N1CCc2c(sc(NCc3ccc(OC)c(OC)c3OC)c2C(=O)Nc2ccc(OC)cc2OC)C1	?	.	7.1µM*	?	7%	?
CCc1nnc(NC(=O)CSc2nc3ccccc3s2)s1	32%	1%	?	-7%	0%	9%
O=c1cnc2cncnc2n1Cc1ccc(F)cc1	.	.	11%[0.501 µM]	.	.	.
Cc1cc(NC2CCCCC2)nc(-c2ccccc2O)n1	?	16%	18µM*	7.9µM*	1%	56µM*
COc1ccc(-c2c3c(=O)n(C)c(=O)n(C)c3c3c(-c4ccc(C)cc4)nc4ccccc4n23)cc1	26%	.	9%[59 µM]	-15%	-3%	-1%
Cc1ccc(C)c(CNC(=O)c2ccc3c(c2)nc2n3CCC(C)C2)c1 (stereo not given)	25%[57 µM]	.	-12%[59 µM]	-13%	-6%	1%
CC1CCN(C(=O)CSc2nncn2-c2ccccn2)CC1	-19%	3%	7.1µM*	1%	.	9%
SMILES	HP1b chromo inh	L3MBTL1 inh	G9a inh	JMJD2A Tudor	GLS inh	BAZ2B inh
Cc1cc(C)n2nc(CNC(=O)c3ccccc3Cl)nc2n1	32%	.	6%[59 µM]	2%	-13%	-1%
O=C(c1ccccc1)N1CCN(Cc2c[nH]c3ccccc23)CC1	48%	-2%	3%[59 µM]	-8%	27%	2%
Cc1ccccc1-c1nc(CS(=O)CC(=O)NC2CCCC2)c(C)o1 (stereo not given)	33%	.	79µM*	12%	-16%	-16%
CC1(OC(=O)c2cccs2)C(=O)C=C2C=C3CCCN3C=C2C1=O (stereo not given)	?	.	-37%[59 µM]	56µM*	16µM*	45µM*
CSC1=NC2C(N1)N(C)C(=O)N2C (stereo not given)	30%	.	7.9µM*	-15%	1%	35µM*
Cc1ccc(CSc2ncc(Cl)c(C(=O)Nc3nnc(C)s3)n2)cc1	4%	.	8%[59 µM]	-26%	-1%	-12%
O=C(Cc1ccccc1)Nc1nnc2n1CCS2	12%[57 µM]	.	10µM*	50µM*	-16%	79µM*
COc1cccc(-c2ccc3c(N)c(C(=O)c4ccc(F)cc4)sc3n2)c1	79%	.	2%[59 µM]	12%	-5%	13%
Cc1nc(NS(=O)(=O)c2ccccc2)sc1C(=O)NNS(=O)(=O)c1ccccc1	-13%	.	50µM*	-23%	35%	-10%
COc1cccc(C(=O)NCC(c2ccc(N(C)C)cc2)N2CCc3ccccc32)c1 (stereo not given)	10µM*	.	10µM*	7.9µM*	34%	7.9µM*
Cc1nn(-c2ccccc2)c(C)c1C(=O)OCC(=O)Nc1ccccc1	27%	3%	-22%[59 µM]	-10%	4%	-2%
CCN(CC)S(=O)(=O)c1ccc(N2CCCC2)c(NC(=O)C2=COCCO2)c1	24%	11%	50µM*	-6%	-1%	-2%
Cc1cc(S(=O)(=O)Nc2cc3c(cc2N2CCOCC2)n(C)c(=O)c(=O)n3C)ccc1F	-17%	.	-42%[59 µM]	-13%	14%	-18%
CCN(CC)S(=O)(=O)c1cc([N+](=O)[O-])ccc1NNC(=O)Nc1ccccc1OC	7%	.	28µM*	?	7%	?
O=C(NCCO)/C(=C/c1ccco1)NC(=O)c1ccco1	23%	.	.	-10%	-5%	.
O=C1NCCN/C1=C\C(=O)c1ccc(Br)cc1	11%	-5%	50µM*	-25%	1%	-16%
Nc1ccc(N2CCN(C(=O)c3ccco3)CC2)cc1	-7%	-7%	20µM*	?	56%	?
O=C(COc1ccc(S(=O)(=O)N2CCc3ccccc32)cc1Cl)NCc1ccccn1	-1%	23%[11.4 µM]	14µM*	45µM*	0%	79µM*
Cc1oc(-c2ccc(Cl)cc2)cc1C(=O)/C(C#N)=C/Nc1cccc(OC(F)(F)F)c1	17%	-12%	50µM*	-13%	2%	-16%
